In the library only some 5.2% were active in any assay of this set; here they are far more common.
EphB4 antag = antagonists of human EphB4-ephrin-B2 interaction; EphB4 LBD / TNYL-RAW-Alexa532 peptide, fluorescence polarization; inhibition, % at 7 µM; AID 720; actives 0.15% (n = 97,000);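 active means inhibition above the screen-wide mean inhibition plus 3 SD, cut at about 15% in these data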;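 further: 0% = DMSO wells and 100% = excess unlabeled TNYL-RAW peptide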
Target sequence (P54760 whole entry, looked up, the tested form may be a part): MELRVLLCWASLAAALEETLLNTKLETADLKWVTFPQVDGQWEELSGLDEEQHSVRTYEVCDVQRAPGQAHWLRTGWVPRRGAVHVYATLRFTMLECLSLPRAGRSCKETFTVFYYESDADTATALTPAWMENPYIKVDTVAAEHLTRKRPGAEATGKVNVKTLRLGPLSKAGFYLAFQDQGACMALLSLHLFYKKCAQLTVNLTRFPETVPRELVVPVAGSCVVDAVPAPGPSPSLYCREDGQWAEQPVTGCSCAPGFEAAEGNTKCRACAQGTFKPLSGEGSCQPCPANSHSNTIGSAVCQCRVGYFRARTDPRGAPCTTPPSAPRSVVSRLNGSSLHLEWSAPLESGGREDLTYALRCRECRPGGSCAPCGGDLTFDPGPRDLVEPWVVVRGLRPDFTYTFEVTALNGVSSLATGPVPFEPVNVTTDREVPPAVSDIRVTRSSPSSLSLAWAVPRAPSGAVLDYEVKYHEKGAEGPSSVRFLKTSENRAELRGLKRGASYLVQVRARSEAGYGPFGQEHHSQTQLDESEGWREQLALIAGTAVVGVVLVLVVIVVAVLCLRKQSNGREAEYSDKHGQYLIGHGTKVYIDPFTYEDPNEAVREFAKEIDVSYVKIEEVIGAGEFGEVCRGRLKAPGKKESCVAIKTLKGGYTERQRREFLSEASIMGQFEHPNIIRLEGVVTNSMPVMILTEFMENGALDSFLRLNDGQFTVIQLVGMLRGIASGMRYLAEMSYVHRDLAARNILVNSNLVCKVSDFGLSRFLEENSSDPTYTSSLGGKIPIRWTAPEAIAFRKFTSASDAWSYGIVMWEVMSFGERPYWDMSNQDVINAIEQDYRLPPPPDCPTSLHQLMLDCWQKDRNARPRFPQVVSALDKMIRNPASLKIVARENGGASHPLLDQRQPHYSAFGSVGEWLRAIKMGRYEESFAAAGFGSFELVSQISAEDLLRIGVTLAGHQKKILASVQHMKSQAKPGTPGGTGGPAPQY
PostGolgi ctrl = yeast control strain growth, post-Golgi counter-screen; efflux-deficient yeast background strain, growth absorbance A615, 16 h; actives 5% (n = 98,000); AID 738; inhibition, % at 10 µM
Candida biofilm = kills Candida albicans biofilms; C. albicans biofilm + clotrimazole, Alamar Blue; inhibition, % at 6 µM; actives 0.14% (n = 85,000); AID 834;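 active means inhibition above 20%; inactive means inhibition below 20%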;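 further: preformed 24 hr biofilms exposed to compound for 48 hr; 0% = biofilm without compound and 100% = blank killed by clotrimazole plus chlorhexidine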
PostGolgi yeast = growth inhibition of a yeast mutant, post-Golgi transport screen | actives 0.9% (n = 98,000) | post-Golgi transport phenotypic cell assay | inhibition, % at 10 µM | AID 739;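 further: yeast cells grown in 1536-well plates; yeast grown about 18 h at 30C before absorbance read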
Starred values were filed as active, the others as inactive; x = no result shown. Unless noted, no stated cut-off is given here; in the data, active means inhibition above about 30%; inactive means the rest.

SMILES	EphB4 antag	PostGolgi ctrl	Candida biofilm	PostGolgi yeast
O=P(OC1CCCCC1)(OC1CCCCC1)C(O)c1c(Cl)cccc1Cl (stereo not drawn)	-6	36*	2	-3
COc1ccccc1C(=O)Nc1ccc(S(=O)(=O)N2CCc3ccccc32)cc1	-1	34*	-1	4
COc1ccc(C(=O)NC(NC(=S)Nc2ccc(S(N)(=O)=O)cc2)C(Cl)(Cl)Cl)cc1 (stereo not drawn)	4	15	x	-2
C=CCn1c(N)c(C(=O)Nc2cccc(C)c2)c2nc3ccccc3nc21	4	35*	x	23
O=C(Nc1nnc(-c2ccc3c(c2)CCCC3)o1)C1CCCCC1	3	0	6	-1
CCn1c(=O)c(-c2ccccc2)c(O)c2ccccc21	-2	16	-4	-7
COc1ccc(/C=N/NC(=O)c2ccoc2C)cc1COc1c(C)cccc1C	1	54*	x	3
CCCOc1ccc(C(=O)NNC(=S)NC(C)=O)cc1	-5	32*	x	47*
Cc1nnc(SCc2nc(N)nc(Nc3ccccc3)n2)s1	7	-3	0	-13
COc1ccc(C(=O)Oc2ccc(=O)n(-c3ccccc3)n2)cc1	-6	6	x	-7
Cc1cc(C)c(S(=O)(=O)Nc2ccc[nH]c2=O)c(C)c1	-5	21	4	3
CC1CCN(C(=O)CSCC(=O)Nc2nc(-c3cccs3)cs2)CC1	x	65*	9	-1
C/C(N)=C(/C#N)C(=O)COC(=O)CC12CC3CC(CC(C3)C1)C2	0	24	-2	2
Cc1cccc(-c2noc(CN(C(=O)c3ccc4c(c3)OCO4)C(C)C)n2)c1	-6	3	2	6
Cc1cccc(C)c1NC(=O)C(c1ccc(Cl)cc1Cl)N1CCCCC1 (stereo not drawn)	-1	16	x	1
CC1(C)CC(NC(=O)CC2CCCCC2)CC(C)(C)N1	-5	-9	6	2
COc1ccc(NC(=O)c2cc(OC)c(OC)c(OC)c2)cn1	-1	4	2	1
COc1cccc(C2CC(c3ccccc3OC)n3nc(N)nc3N2)c1 (stereo not drawn)	0	0	-7	0
FC(F)(F)c1nnc(-c2ccccc2)nc1Oc1ccc(Cl)cc1Cl	-8	34*	x	8
O=C(c1cccc(F)c1)N1CCN(c2cc(N3CCCCC3)c(F)cc2[N+](=O)[O-])CC1	13	52*	x	-12
CCOc1cc(C2C(C(=O)OC)=C(C)N=C3SC(C)C(=O)N32)ccc1OC(C)=O (stereo not drawn)	5	2	12	-5
C/C=C/Cn1c(SCCCc2ccccc2)nc2c1c(=O)[nH]c(=O)n2C	-9	41*	7	5
N=c1c(-c2nc3ccccc3[nH]2)cc(C(=O)c2cccs2)nn1-c1ccc(Cl)cc1	6	x	3	x
O=C(N=Nc1c(O)[nH]c2ccc(Br)cc12)c1ccccc1-n1cccc1	3	37*	x	2
Cc1cccc2sc(NC(=O)CSc3nc4ccccc4o3)nc12	2	9	52*	5
SMILES	EphB4 antag	PostGolgi ctrl	Candida biofilm	PostGolgi yeast
CCC(Oc1ccccc1)C(=O)N1CC(C)CC(C)C1 (stereo not drawn)	1	-4	0	-6
CCC(C)NS(=O)(=O)c1ccc(NC(C)=O)cc1 (stereo not drawn)	-4	x	2	x
Cc1c(-c2ccccc2)nc2ccccc2c1C(=O)Oc1ccc([N+](=O)[O-])cc1	-5	7	x	6
CCN(CC)CCn1nc(C)nc1-c1ccccc1O	-2	-6	4	40*
CN1CCc2nc3sc(C(=O)C45CC6CC(CC(C6)C4)C5)c(N)c3cc2C1	-4	95*	x	100*
CCC(=O)N1CCN(c2ccc(Cl)cc2NC(=O)c2ccc3c(c2)OCCO3)CC1	-11	47*	11	-2
COc1ccc(N(C(=O)c2ccco2)S(=O)(=O)c2cc(Cl)c(Cl)cc2Cl)cc1	-3	31*	4	-1
COC(=O)C1=C(N)Oc2cc(C)n(CCN3CCOCC3)c(=O)c2C1c1cccnc1 (stereo not drawn)	-3	1	7	-8
O=C(O)CCS(=O)(=O)c1nc(-c2cccs2)cc(C(F)(F)F)n1	-7	16	1	4
COc1cccc(NC(=O)CCc2nc(-c3ccccc3F)no2)c1	-1	0	9	-13
Cn1c(=O)[nH]c(=O)c2c1nc(Sc1nc3ccccc3s1)n2Cc1ccccc1	3	41*	-1	3
O=S(=O)(Nc1ccc(O)c(Sc2nc3ccccc3s2)c1)c1ccc(Cl)cc1	-2	28	x	37*
COc1ccc(-c2csc(Cc3nnc4n3CCCCC4)n2)cc1	3	-4	1	13
Cc1ccc(-c2noc(CCC(=O)NCCN3CCc4ccccc4C3)n2)cc1	2	-1	x	-6
Cc1ccc(C)c2c1[nH]c1ccc([N+](=O)[O-])cc12	0	54*	5	9
CCCCNc1c2c3c(cccc3n(C)c1=O)C(=O)c1ccccc1-2	15	58*	6	2
Clc1ccc(Cn2ncc3c(NCc4ccccc4)ncnc32)cc1	6	41*	6	-6
C=C(Cl)COc1ccc2c(CCCC)cc(=O)oc2c1	6	31*	0	-1
O=C(c1ccc(N2CCCCS2(=O)=O)cc1)N1CCN(c2ccc(N3CCOCC3)nn2)CC1	x	6	11	-1
O=C(C[n+]1cc2ccccc2c2ccccc21)c1ccccc1	1	33*	x	-1
CC(=O)N1C=CN(C(C)=O)C(c2cn(C)c3ccccc23)C1c1cn(C)c2ccccc12 (stereo not drawn)	x	34*	3	-4
C/C(Cl)=C\Cn1c(N2CCCCCC2)nc2c1c(=O)n(C)c(=O)n2C	1	25	9	-6
O=C(CCn1c(=O)c2ccccc2n(CC(=O)NC2CCCC2)c1=O)NCc1ccco1	-2	8	6	5
COc1cnn(-c2ccccc2)c(=O)c1SCc1ccc(Cl)c(Cl)c1	-6	60*	x	2
CC(CO)Nc1nc(SCc2ccccc2)nc2sc3c(c12)CCC3 (stereo not drawn)	-8	50*	4	1
SMILES	EphB4 antag	PostGolgi ctrl	Candida biofilm	PostGolgi yeast
O=C(Nc1ccc2c(c1)OCO2)C1CC(c2ccc(F)cc2)=NO1 (stereo not drawn)	20*	10	3	-6
Cc1ccc(-c2ccc(/C=N/n3cnnc3)o2)cc1Cl	6	60*	8	80*
C/C(=N\S(=O)(=O)c1ccc(C)cc1)N1CCN(S(=O)(=O)c2ccccc2)C1	-10	31*	x	2
CCOC(=O)N1CCN(S(=O)(=O)c2ccc(F)cc2)CC1	-3	1	1	-9
CC(C)(C)NC(=O)CN(C(=O)CNC(=O)c1cccs1)c1ccc2c(c1)OCCO2	6	6	x	-8
COc1ccc(-c2noc(CSc3nnc(Cc4ccccc4)n3-c3ccc(Cl)cc3)n2)cc1	3	28	0	-2
OC(Cn1cncn1)c1ccc(Cl)cc1Cl (stereo not drawn)	1	40*	3	78*
O=C1CCCCC(=O)N(c2ccccc2)c2ccccc21	2	32*	1	7
OC1CCN(c2c3c(nc4cc(-c5cccc(F)c5)nn24)CCCC3)CC1	x	88*	4	0
Cc1ccc(C)c(-c2nn(-c3cc(N4CCN(CCO)CC4)ccc3[N+](=O)[O-])c(=O)c3ccccc23)c1	-4	48*	x	-2
O=C(c1n[nH]c(=O)c2ccccc12)N1CCN(c2ccccc2Cl)CC1	2	50*	2	-2
Cc1cccc2c(C(=O)O)c3c(nc12)CCCCC3	17*	-10	x	1
N#C/C(=C\c1cccc(Cl)c1)c1n[nH]c(Cn2cncn2)n1	1	15	2	-1
